# According to the supplement of paper PMC10849652:
# About 8,800 targets were measured; listed, in parts, are those with a hit and a random draw of the rest. About 0.5% of all pairs of compound and target were hits. A number with no mark means an inactive call.
# Key:
# Assay in all cases: log2 fold change, soluble protein after heating vs DMSO (PISA); higher = thermal stabilisation; K562 lysate, 10 uM; active = over 0.2 and 3.5 SD of the protein, either way, in both replicates (recomputed)
# vemurafenib = compound: CCCS(=O)(=O)Nc1ccc(F)c(C(=O)c2c[nH]c3ncc(-c4ccc(Cl)cc4)cc23)c1F [vemurafenib]
# Procedure, shortened: (§1)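 K562 pellets were dounce-homogenised in PBS pH 7.4 with 1 mM MgCl2, and the crude extract at 1 mg/mL protein was treated with 10 μM compound for 30 min. Aliquots were heated for 3 min across 48°C-58°C, pooled, and brought to 0.5% NP-40 at 4°C; soluble protein was the supernatant after 21,000xg for 90 min. Soluble protein was quantified by TMTpro 16plex LC-MS/MS with channel sums equalised, and reported as log2 fold change in thermal stability against DMSO controls, with values from duplicates.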
# [1] = compound: CCCS(=O)(=O)Nc1ccc(F)c(C(=O)c2c[nH]c3ncc(Cl)cc23)c1F
# Procedure, shortened: as §1
# barasertib = compound: CCN(CCCOc1ccc2c(Nc3cc(CC(=O)Nc4cccc(F)c4)[nH]n3)ncnc2c1)CCOP(=O)(O)O [barasertib]
# Procedure, shortened: as §1
# [2] = compound: CC[C@@H]1C(=O)N(C)c2cnc(Nc3ccc(C(=O)NC4CCN(C)CC4)cc3OC)nc2N1C1CCCC1
# Procedure, shortened: as §1
# volasertib = compound: CC[C@@H]1C(=O)N(C)c2cnc(Nc3ccc(C(=O)N[C@H]4CC[C@H](N5CCN(CC6CC6)CC5)CC4)cc3OC)nc2N1C(C)C [volasertib]
# Procedure, shortened: as §1
# [3] = compound: CCn1c(C(=O)N(C2CC2)C2CC2)cc2c3c(ncn3C)c(Nc3cc(C)n(C)n3)nc21
# Procedure, shortened: as §1
# [4] = compound: CCn1cc(-c2ccnc3[nH]c(-c4cccc(CN(C)C)c4)cc23)c(-c2ccc(NC(=O)N(C)C)cc2)n1
# Procedure, shortened: as §1
# [5] = compound: CN1CCC(CNc2ccc3ncc(-c4cccc(OC(F)(F)F)c4)n3n2)CC1
# Procedure, shortened: as §1
# saracatinib = compound: CN1CCN(CCOc2cc(OC3CCOCC3)c3c(Nc4c(Cl)ccc5c4OCO5)ncnc3c2)CC1 [saracatinib]
# Procedure, shortened: as §1
# sotrastaurin = compound: CN1CCN(c2nc(C3=C(c4c[nH]c5ccccc45)C(=O)NC3=O)c3ccccc3n2)CC1 [sotrastaurin]
# Procedure, shortened: as §1
# alvocidib = compound: CN1CC[C@H](c2c(O)cc(O)c3c(=O)cc(-c4ccccc4Cl)oc23)[C@H](O)C1 [alvocidib]
# Procedure, shortened: as §1
# Tubastatin A = compound: CN1CCc2c(c3ccccc3n2Cc2ccc(C(=O)NO)cc2)C1 [Tubastatin A]
# Procedure, shortened: as §1
# [6] = compound: CNC(=O)C1=CC=CC=C1NC2=NC(=NC=C2Cl)NC3=C(C=C(C=C3)N4CCOCC4)OC
# Procedure, shortened: as §1
# defactinib = compound: CNC(=O)c1ccc(Nc2ncc(C(F)(F)F)c(NCc3nccnc3N(C)S(C)(=O)=O)n2)cc1 [defactinib]
# Procedure, shortened: as §1
# [7] = compound: CNc1nc(-c2ccc3c(N)n[nH]c3c2)cc(N2C[C@@H](C(=O)NC3CCCCC3)CC[C@H]2C)n1
# Procedure, shortened: as §1
# encorafenib = compound: COC(=O)N[C@@H](C)CNc1nccc(-c2cn(C(C)C)nc2-c2cc(Cl)cc(NS(C)(=O)=O)c2F)n1 [encorafenib]
# Procedure, shortened: as §1
# [8] = compound: COC(=O)[C@H](CCSC)NC(=O)C1=C(C=C(C=C1)NC[C@H](CS)N)C2=CC=CC=C2
# Procedure, shortened: as §1
# alisertib = compound: COc1cc(Nc2ncc3c(n2)-c2ccc(Cl)cc2C(c2c(F)cccc2OC)=NC3)ccc1C(=O)O [alisertib]
# Procedure, shortened: as §1
# [9] = compound: COc1cc2nc(-c3cc(F)ccc3O)nc(N[C@@H]3CNC[C@H]3C(C)(C)O)c2cc1OC
# Procedure, shortened: as §1
# gefitinib = compound: COc1cc2ncnc(Nc3ccc(F)c(Cl)c3)c2cc1OCCCN1CCOCC1 [gefitinib]
# Procedure, shortened: as §1
# UniProt P52630, sequence (P52630 whole entry, looked up): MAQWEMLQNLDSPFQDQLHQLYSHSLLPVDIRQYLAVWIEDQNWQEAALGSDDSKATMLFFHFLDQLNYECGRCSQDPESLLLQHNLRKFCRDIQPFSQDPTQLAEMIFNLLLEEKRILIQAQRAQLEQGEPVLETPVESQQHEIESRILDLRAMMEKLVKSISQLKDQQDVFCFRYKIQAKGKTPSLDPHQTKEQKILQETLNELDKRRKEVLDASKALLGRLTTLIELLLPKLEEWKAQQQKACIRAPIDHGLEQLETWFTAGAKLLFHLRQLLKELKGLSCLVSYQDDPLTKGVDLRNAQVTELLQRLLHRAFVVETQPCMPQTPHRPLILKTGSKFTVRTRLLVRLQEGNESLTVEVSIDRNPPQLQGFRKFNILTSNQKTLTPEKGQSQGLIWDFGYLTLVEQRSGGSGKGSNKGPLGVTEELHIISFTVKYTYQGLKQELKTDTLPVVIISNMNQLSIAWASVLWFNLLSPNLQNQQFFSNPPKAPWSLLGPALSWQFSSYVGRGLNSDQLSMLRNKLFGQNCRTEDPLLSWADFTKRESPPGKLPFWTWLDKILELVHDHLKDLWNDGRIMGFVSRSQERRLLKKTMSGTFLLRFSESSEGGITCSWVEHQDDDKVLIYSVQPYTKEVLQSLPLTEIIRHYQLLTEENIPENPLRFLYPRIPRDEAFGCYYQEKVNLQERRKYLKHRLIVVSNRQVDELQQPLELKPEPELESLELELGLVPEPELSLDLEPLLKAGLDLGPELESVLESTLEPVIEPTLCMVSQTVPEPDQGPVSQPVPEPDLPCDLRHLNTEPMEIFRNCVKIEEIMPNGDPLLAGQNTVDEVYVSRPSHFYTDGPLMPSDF
# UniProt Q96DI7, sequence (Q96DI7 whole entry, looked up): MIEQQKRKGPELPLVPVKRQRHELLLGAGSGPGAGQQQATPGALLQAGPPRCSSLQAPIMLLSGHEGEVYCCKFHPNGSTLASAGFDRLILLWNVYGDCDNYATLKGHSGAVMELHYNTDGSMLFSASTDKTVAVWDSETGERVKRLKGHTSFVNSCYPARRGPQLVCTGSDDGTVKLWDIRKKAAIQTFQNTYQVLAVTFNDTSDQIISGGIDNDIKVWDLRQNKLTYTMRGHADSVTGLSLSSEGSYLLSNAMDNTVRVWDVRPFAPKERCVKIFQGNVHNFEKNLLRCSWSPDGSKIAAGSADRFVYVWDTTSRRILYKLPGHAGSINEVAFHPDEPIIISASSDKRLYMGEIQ
# UniProt P50225, sequence (P50225 whole entry, looked up): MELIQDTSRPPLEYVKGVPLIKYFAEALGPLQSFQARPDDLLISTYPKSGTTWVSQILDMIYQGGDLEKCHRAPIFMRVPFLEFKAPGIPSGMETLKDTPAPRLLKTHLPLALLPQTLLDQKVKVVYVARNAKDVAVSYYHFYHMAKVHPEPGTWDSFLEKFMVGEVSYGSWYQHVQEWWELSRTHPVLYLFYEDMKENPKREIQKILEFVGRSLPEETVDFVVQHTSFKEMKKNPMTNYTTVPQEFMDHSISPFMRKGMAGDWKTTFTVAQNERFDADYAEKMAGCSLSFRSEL
# UniProt Q08AE8, sequence (Q08AE8 whole entry, looked up): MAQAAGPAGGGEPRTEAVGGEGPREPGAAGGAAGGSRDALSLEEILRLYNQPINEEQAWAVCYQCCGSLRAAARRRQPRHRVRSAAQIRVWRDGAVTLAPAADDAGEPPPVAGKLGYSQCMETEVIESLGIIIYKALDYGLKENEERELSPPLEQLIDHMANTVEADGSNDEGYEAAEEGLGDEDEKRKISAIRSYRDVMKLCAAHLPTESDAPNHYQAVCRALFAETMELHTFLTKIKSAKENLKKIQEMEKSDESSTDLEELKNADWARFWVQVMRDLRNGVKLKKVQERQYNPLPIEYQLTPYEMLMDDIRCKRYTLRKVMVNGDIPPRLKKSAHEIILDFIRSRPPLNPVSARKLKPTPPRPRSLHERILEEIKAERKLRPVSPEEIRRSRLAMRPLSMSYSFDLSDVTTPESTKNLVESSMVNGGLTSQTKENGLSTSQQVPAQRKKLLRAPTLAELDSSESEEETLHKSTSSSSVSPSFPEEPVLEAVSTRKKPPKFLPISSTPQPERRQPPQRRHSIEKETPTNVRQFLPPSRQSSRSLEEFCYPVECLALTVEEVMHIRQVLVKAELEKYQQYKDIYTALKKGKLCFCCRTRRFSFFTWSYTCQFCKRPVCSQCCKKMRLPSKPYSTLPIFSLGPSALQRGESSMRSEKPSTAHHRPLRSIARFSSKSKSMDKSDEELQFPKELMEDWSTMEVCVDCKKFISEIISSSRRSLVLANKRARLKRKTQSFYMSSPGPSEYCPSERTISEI
# UniProt O00506, sequence (O00506 whole entry, looked up): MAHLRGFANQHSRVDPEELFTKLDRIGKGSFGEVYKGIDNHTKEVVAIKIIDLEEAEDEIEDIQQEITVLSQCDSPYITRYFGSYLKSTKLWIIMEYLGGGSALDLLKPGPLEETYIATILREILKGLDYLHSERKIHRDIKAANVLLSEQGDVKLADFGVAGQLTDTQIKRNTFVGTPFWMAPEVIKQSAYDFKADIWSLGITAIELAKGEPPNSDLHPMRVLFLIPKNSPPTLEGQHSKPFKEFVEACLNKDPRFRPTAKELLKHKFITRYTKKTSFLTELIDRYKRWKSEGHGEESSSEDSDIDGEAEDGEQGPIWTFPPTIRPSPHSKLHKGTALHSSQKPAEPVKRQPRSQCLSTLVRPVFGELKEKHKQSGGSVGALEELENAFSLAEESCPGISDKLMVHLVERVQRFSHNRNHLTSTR
# UniProt Q14534, sequence (Q14534 whole entry, looked up): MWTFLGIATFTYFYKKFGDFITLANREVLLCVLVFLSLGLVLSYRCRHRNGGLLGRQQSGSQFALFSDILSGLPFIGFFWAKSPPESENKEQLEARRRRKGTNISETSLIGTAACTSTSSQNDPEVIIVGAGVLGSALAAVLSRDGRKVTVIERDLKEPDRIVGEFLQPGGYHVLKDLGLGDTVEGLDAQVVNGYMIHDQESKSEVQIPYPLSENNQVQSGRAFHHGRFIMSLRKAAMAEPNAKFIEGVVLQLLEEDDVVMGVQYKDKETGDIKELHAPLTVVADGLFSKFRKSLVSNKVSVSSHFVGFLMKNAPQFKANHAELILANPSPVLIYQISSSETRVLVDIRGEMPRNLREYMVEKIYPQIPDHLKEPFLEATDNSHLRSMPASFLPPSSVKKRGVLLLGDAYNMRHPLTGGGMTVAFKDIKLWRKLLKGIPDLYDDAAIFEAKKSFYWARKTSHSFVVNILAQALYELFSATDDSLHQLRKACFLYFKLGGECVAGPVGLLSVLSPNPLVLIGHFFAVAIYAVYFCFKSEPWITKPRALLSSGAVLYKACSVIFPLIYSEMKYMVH
# UniProt Q15796, sequence (Q15796 whole entry, looked up): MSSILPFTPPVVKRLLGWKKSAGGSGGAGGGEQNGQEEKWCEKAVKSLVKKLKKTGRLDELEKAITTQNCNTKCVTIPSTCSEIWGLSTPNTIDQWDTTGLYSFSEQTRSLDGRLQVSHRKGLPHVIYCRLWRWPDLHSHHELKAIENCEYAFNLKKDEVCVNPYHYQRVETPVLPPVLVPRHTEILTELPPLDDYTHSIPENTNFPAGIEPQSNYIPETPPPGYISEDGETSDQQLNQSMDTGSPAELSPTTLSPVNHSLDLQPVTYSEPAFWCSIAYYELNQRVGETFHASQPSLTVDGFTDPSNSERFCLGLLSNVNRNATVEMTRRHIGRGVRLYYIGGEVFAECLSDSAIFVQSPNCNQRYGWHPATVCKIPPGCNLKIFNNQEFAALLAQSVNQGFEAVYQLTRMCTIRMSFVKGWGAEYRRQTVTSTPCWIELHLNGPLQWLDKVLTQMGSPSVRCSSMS
# UniProt Q9NTJ3, sequence (Q9NTJ3 whole entry, looked up): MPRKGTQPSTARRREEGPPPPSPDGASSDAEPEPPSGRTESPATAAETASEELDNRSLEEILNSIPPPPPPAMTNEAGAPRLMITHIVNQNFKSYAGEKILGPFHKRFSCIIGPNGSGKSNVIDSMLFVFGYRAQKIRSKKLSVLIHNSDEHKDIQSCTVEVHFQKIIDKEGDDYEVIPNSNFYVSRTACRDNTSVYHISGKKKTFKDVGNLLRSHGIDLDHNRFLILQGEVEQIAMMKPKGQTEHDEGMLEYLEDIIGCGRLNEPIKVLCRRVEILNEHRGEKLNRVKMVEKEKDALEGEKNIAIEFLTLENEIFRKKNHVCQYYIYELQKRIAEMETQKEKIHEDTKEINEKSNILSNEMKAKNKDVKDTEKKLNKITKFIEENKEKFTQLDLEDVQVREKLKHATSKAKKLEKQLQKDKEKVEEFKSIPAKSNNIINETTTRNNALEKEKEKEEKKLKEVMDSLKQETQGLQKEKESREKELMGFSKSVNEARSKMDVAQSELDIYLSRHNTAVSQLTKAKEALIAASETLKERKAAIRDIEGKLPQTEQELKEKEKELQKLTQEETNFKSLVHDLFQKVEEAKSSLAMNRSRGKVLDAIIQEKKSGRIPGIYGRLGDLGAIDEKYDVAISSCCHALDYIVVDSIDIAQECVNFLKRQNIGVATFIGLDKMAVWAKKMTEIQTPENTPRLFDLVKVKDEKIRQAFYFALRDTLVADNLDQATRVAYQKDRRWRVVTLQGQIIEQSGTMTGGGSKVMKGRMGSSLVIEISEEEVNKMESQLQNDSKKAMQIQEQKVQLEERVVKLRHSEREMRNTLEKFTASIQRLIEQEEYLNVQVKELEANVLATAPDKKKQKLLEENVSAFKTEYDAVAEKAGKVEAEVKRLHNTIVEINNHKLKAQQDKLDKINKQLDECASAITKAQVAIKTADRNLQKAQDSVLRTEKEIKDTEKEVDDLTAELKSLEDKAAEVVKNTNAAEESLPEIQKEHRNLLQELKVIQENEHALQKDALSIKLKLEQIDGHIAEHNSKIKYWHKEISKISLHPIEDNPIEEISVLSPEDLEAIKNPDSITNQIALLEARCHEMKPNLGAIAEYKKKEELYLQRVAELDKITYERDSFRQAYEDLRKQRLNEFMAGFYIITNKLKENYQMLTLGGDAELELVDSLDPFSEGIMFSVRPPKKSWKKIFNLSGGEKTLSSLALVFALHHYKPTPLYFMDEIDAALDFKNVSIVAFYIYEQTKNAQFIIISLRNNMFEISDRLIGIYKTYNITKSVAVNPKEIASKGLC
Target,log2 fold change (vemurafenib),log2 fold change [1],log2 fold change (barasertib),log2 fold change [2],log2 fold change (volasertib),log2 fold change [3],log2 fold change [4],log2 fold change [5],log2 fold change (saracatinib),log2 fold change (sotrastaurin),log2 fold change (alvocidib),log2 fold change (Tubastatin A),log2 fold change [6],log2 fold change (defactinib),log2 fold change [7],log2 fold change (encorafenib),log2 fold change [8],log2 fold change (alisertib),log2 fold change [9],log2 fold change (gefitinib)
SYNE2 isoform 2 (UniProt Q8WXH0),0.009,0.005,0.085,0.004,0.065,-0.042,-0.966 (active),0.371,-0.054,0.035,-0.415,0.143,-0.117,-0.139,-0.003,-0.036,0.004,0.037,0.034,-0.059
SMAD2 (UniProt Q15796),-0.027,0.074,0.03,-0.031,-0.006,-0.027,0.025,-0.003,0.017,-0.002,-0.058,0.009,0.167,0.01,0.038,-0.01,0.03,-0.069,0.006,0.016
SQLE (UniProt Q14534),0.036,-0.01,0.103,0.051,0.073,-0.063,-0.06,-0.02,0.077,0.065,0.003,0.377 (active),0.018,-0.009,-0.022,0.002,0.437 (active),0.059,-0.015,-0.045
SMC4 (UniProt Q9NTJ3),0.002,0.001,0.022,-0.059,-0.041,0.006,0.053,-0.118,0.015,0.012,0.03,-0.079,-0.006,-0.003,-0.008,0.004,0.024,0.001,0,-0.024
STAT2 (UniProt P52630),0.04,0.026,-0.021,-0.03,-0.047,0.033,-0.011,-0.164,-0.009,0.029,0.02,-0.183,0.016,-0.03,-0.018,0.023,-0.014,0.006,0.004,-0.023
SNRNP40 (UniProt Q96DI7),-0.032,0.019,-0.06,-0.001,-0.024,-0.033,-0.115,0.058,0.01,-0.013,-0.026,0.021,-0.019,-0.009,-0.021,-0.025,-0.01,0.016,-0.004,-0.01
SRP54 (UniProt P61011),0.02,-0.024,0,0.068,-0.024,0.017,-0.059,0.006,0.043,0.028,-0.023,0.01,-0.011,0.035,0.023,0.067,0.011,0.055,0.043,-0.025
SULT1A1 (UniProt P50225),0.014,0.004,-0.017,0.032,-0.046,-0.016,0.014,-0.009,0.037,-0.009,0.031,-0.043,0.018,-0.11,0.06,0.026,0.017,0.036,-0.005,-0.011
SPG11 (UniProt Q96JI7),0.084,-0.011,0.006,-0.042,-0.037,-0.05,0.06,-0.13,0.077,0.007,0.161,-0.129,-0.058,-0.015,-0.003,0.049,0.088,-0.041,0.07,-0.024
SH3GL3 isoform 3 (UniProt Q99963),0.08,0.012,0.063,-0.032,-0.049,-0.051,-0.761 (active),0.33,-0.008,0.035,-0.263,-0.14,0.024,-0.063,0.15,0.072,-0.041,-0.076,0.09,0.041
STK25 (UniProt O00506),-0.018,-0.005,0.017,-0.034,-0.078,-0.042,-0.037,0.016,-0.026,0.022,-0.016,-0.093,0.023,0.147,-0.023,0.025,-0.04,-0.007,0.036,-0.065
SPR (UniProt P35270),0.01,0.026,-0.013,-0.014,-0.003,-0.024,0.158,-0.028,0.093,-0.047,0.164,-0.1,0.071,0.019,0.01,-0.097,0.22,0.163,-0.017,-0.013
SPIRE1 (UniProt Q08AE8),0.009,0.05,0.023,0.051,-0.016,0.003,-0.298,0.077,0.017,0.089,-0.101,0.02,0.038,-0.024,0.084,-0.046,-0.036,0.02,0.076,0.049
SH3BP5L (UniProt Q7L8J4),0.078,0.02,-0.029,0.011,0.013,-0.011,-0.014,0.072,0.05,0,-0.003,-0.012,0.036,-0.003,-0.015,0.058,-0.047,0.021,0.015,0.001
SMG1 (UniProt Q96Q15),0.059,0.031,0.08,0.017,-0.027,-0.026,0.003,-0.072,0.039,0.032,0.022,-0.05,0.01,0.033,-0.046,0.016,0,-0.02,-0.013,0.012
SHCBP1 (UniProt Q8NEM2),-0.016,0.003,0.041,-0.041,-0.044,0.027,-0.091,0.022,0.027,0.019,0.001,-0.122,-0.043,0.012,-0.084,0.049,-0.003,0.088,-0.015,0.055
